Activity calls are given as the source filed them.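 The calls were made as follows, unless noted: active = NADPH fluorescence slope more negative than the mean of all samples by about 3 SD, 99.7% confidence; inactive = the rest.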

We go through 13 compounds from PubChem BioAssay.

A short description of assay [1]: inhibitors of TNFa-induced NFkB p65 translocation, primary screen, imaging, HUVEC, MLSMR starter and 10KST1 sets (AID 438;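 active = inhibition above 20% together with a positive visual image hit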;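 also: compound added about 3h40 before a 20 min TNFalpha stimulation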;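 as to inhibition: signal is the nuclear over cytoplasmic p65 intensity ratio per well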). Particulars: HUVEC TNFa-induced p65 nuclear translocation; cell count: measured here: nuclei count (cytotoxicity indicator), at 2.08 µM; inhibition: at 2 µM, stronger effect = higher value, 0% TNFa-plus-vehicle, 100% no-TNFa wells.
Assay [2] can be described thus: endothelial E-selectin expression blockers – imaging, HUVEC, immunofluorescence, MLSMR starter and 10KST1 sets, primary screen (AID 487;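 active = visually confirmed hit in the image check and inhibition above 20%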;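 as to inhibition: signal is fraction of cell area covered by stained E-selectin grains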;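 as to nuclei count: 100% = median nuclei count of all wells on the same plate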). Particulars: HUVEC TNFalpha-induced E-selectin immunofluorescence imaging, at 2 µM; inhibition: stronger effect = higher value; nuclei count: measured here: cell number, toxicity.
The nature of assay [3]: Primary imaging screen for DUSP6 inhibitors that restore phospho-Erk in transfected HeLa cells, chemical complementation (AID 609;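 active = compounds giving at least 50% inhibition in the cell-based MKP-3 phosphatase rescue imaging test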;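 as to inhibition: phospho-Erk level distribution per well compared with pooled transfected vehicle control wells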). To be noted: HeLa MKP-3 transfected, phospho-Erk imaging KS statistic, at 10 µM, cells stimulated with TPA for 15 min.
Assay [4] deals with Dual specificity protein phosphatase 6 (Homo sapiens) (UniProt Q16828). The description is as above. Particulars: HeLa MKP-3 transfected, phospho-Erk imaging KS statistic; at 10 µM; stronger effect = higher value; cells stimulated with TPA for 15 min.
Sequence of Dual specificity protein phosphatase 6 (Homo sapiens) (Q16828 whole entry, looked up): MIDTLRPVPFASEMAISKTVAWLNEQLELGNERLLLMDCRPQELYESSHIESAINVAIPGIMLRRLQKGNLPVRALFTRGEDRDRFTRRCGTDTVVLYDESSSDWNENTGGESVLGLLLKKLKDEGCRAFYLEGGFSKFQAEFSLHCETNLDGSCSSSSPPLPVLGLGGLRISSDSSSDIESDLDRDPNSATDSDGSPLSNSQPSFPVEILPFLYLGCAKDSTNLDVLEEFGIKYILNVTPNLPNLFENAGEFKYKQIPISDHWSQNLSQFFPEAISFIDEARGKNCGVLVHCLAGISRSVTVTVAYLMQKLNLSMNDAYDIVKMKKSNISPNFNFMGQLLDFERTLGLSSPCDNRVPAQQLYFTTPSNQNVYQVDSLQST
Assay [5] has as its target Voltage-gated potassium channel subunit beta-2 (Rattus norvegicus) (UniProt P62483). Briefly: inhibitors of rat Kvbeta2 reductase activity – biochemical, NADPH fluorescence, primary screen (AID 622;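 active = fluorescence slope higher than the sample average by over 3 SD, cut at about -0.22 in these data, passing the limit was not always enough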;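 also: slope of raw intensity against log time taken from 70 to 1610 s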). Particulars: recombinant KvBeta, 4-cyanobenzaldehyde reduction, at 10 µM, stronger effect = higher value.
Assay [6] shares this target. Briefly: enhancers of rat Kvbeta2 NADPH turnover – biochemical, NADPH fluorescence, primary screen (AID 623).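 Also: fluorescence intensity change per second fitted from 20 to 320 s.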 To be noted: Recombinant KvBeta, NADPH fluorescence decrease slope, 10 min; at 10 µM; stronger effect = lower value.
For assay [7], the target named is Alpha-2C adrenergic receptor (Homo sapiens) (UniProt P18825). The experiment in a line: compounds altering alpha2C-coupled GIRK flux – cell-based, HEK293 alpha2C/GIRK1/2, thallium flux, primary screen (AID 624;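 active = fluorescence slope after compound addition differing from the mean of all screened samples at 99.7% confidence, in either direction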;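 also: slope of fluorescence ratio to pre-addition baseline per second over 15 to 24 s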). To be noted: thallium flux BTC fluorescence, at 10 µM, actives lie on both sides.
Sequence of Alpha-2C adrenergic receptor (Homo sapiens) (P18825 whole entry, looked up): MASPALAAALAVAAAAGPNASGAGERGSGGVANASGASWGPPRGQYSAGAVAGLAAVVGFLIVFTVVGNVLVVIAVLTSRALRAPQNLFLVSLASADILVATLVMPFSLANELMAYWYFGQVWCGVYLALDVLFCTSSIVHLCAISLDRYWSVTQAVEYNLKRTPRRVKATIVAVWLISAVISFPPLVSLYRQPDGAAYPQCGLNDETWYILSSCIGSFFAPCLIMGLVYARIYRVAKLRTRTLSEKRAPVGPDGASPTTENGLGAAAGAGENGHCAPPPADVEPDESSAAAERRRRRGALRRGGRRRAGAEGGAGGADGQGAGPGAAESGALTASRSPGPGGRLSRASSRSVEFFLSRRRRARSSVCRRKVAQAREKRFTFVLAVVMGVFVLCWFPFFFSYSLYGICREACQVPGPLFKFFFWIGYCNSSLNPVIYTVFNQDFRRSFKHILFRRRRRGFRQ
A short description of assay [8]: inhibitors of larval lipid processing in zebrafish, primary screen, whole organism, PED6 fluorescence, gall bladder and intestine (AID 686;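 active = a full or partial loss of lipid-probe fluorescence in the fish gall bladder, intestine or both, judged by eye; inactive = no fluorescence loss, or compound toxic to the fish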;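 also: larvae 5 to 7 days old with five fish per well; signal comes from phospholipase A2 cleavage of quenched PED6 carried via bile; overnight exposure to compound and PED6 before scoring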). To be noted: Zebrafish larvae PED6 lipid processing, fluorescence scoring; screened at 20 µM (by protocol).
The nature of assay [9]: loss of swimming-algae plug formation – whole organism, Chlamydomonas reinhardtii, WT vs cilia-less mutant, absorbance, 96-well, primary screen (AID 463189;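 active = inhibition at or above 50% relative to wild type and mutant plate controls; inactive = inhibition below 50%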;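 also: 0% = wild type cc124 cells in DMSO and 100% = ciliumless bld1 mutant cells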). To be noted: Chlamydomonas reinhardtii gravitaxis, OD600 absorbance, 2 days; at 10 µM; stronger effect = higher value.
[10] abbreviates: measured here: cell density z-score.
The mark [11] stands for this setting: measured here: nuclear c-Myc green intensity z-score.
[12] abbreviates: measured here: nuclear pErk red intensity z-score, stronger effect = higher value.

Sequence of Voltage-gated potassium channel subunit beta-2 (Rattus norvegicus) (P62483 whole entry, looked up): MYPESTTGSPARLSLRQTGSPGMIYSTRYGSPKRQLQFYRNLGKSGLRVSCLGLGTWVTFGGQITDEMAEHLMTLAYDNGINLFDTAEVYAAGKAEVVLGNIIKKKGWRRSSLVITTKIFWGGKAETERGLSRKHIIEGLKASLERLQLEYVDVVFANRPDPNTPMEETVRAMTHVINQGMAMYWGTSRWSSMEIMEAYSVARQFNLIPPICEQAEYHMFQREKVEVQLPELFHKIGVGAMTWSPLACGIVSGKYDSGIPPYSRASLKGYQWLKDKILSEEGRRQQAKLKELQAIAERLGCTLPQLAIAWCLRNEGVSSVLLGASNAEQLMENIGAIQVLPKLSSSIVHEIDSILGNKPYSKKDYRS

In the case of `CCOC(=O)C1CCCN(c2nc3ccccc3nc2C(C#N)C(=O)OC(C)C)C1` (centres undefined), in assay [1], the cell count was 547. The inhibition is -8.3% (inactive) in assay [1], 14.3% (inactive) in assay [2], -7.86% (inactive) in assay [4] and 25.2% (inactive) in assay [9]. In addition, the nuclei count in [2] worked out at 143%. The z-score in assay [3] (setting [10]) was -1.02; in assay [3] (setting [11]) it was 0.486; in assay [3] (setting [12]), -0.3. Also, the fluorescence slope in assay [5] was -0.504 (inactive). Also, the NADPH fluorescence slope in assay [6] is -3.6e-05 (inactive). Also, the slope in [7] is 0.00207 (inactive). The outcome in assay [8] was inactive.
Turning to `COc1ccccc1C(=O)N1CCN(Cc2ccc3c(c2)OCO3)CC1`, in assay [1], the cell count was 590. Besides, the inhibition in assay [1] was -14.5% (inactive); in [2], 34.9% (inactive); in assay [4], -15% (inactive); in assay [9] it was 12.2% (inactive). Further, the nuclei count in [2] stood at 183%. In addition, the z-score in assay [3] (setting [10]) was -2.41; in assay [3] (setting [11]), 2.03; in assay [3] (setting [12]), 1. The fluorescence slope in [5] was -0.361 (inactive). Besides, in [6], the NADPH fluorescence slope is -4e-05 (inactive). The slope in assay [7] was 0.0055 (inactive). Also, in [8], the outcome was inactive.
Consider `CC1(C)CC(N(Cc2ccco2)C(=O)Cc2ccccc2)CCO1` (centres undefined), for which the cell count in assay [1] is 535. Moreover, the inhibition in assay [1] is 12.5% (inactive); in assay [2], -104% (inactive); in assay [4] it was 3.5% (inactive); in assay [9], 6.62% (inactive). In assay [2], this compound yielded a nuclei count of 145%. The z-score is -0.358 in assay [3] (setting [10]), 2.8 in [3] (setting [11]) and -0.796 in assay [3] (setting [12]). Also, the fluorescence slope in assay [5] was -0.485 (inactive). For the same compound, the NADPH fluorescence slope in [6] was -3.2e-05 (inactive). Also, in assay [7], the slope is 0.00539 (inactive). Further, the outcome in [8] was inactive.
With `CCOC(=O)CSc1nc(N(C)C)nc(N(C)C#N)n1`, the cell count in [1] came out at 570. Further, the inhibition is -6.8% (inactive) in [1], -140% (inactive) in [2], 5.57% (inactive) in assay [4] and -9.74% (inactive) in assay [9]. The compound further had a nuclei count in assay [2] of 113%. Moreover, the z-score in [3] (setting [10]) is 0.476; in assay [3] (setting [11]) it was -0.876; in assay [3] (setting [12]), -1.19. For the same compound, in assay [5], the fluorescence slope was -0.478 (inactive). For the same compound, the NADPH fluorescence slope in assay [6] is -0.00031 (inactive). Further, in assay [7], the slope is 0.00712 (inactive). Further, the call in assay [8] was inactive.
As to `Cc1ccc(S(=O)(=O)NC(=O)NCc2ccc3c(c2)OCO3)cc1`, the cell count in [1] turned out to be 396. Also, the inhibition is -2.3% (inactive) in assay [1], -36.4% (inactive) in [2], 5.57% (inactive) in assay [4] and -10% (inactive) in [9]. In addition, in [2], the nuclei count was 91.6%. For the same compound, the z-score in assay [3] (setting [10]) was -0.395; in assay [3] (setting [11]), 0.582; in assay [3] (setting [12]), -0.563. Also, the fluorescence slope in [5] was -0.485 (inactive). In addition, the NADPH fluorescence slope in [6] was -0.000226 (inactive). The slope in assay [7] was 0.00482 (inactive). For the same compound, in assay [8], the compound was called inactive.
`CCCC(=O)N1CCN(c2nc(CC(C)C)c3c(c2C#N)CCC3)CC1`: in assay [1], the cell count was 529. The inhibition is -8.3% (inactive) in [1], -117% (inactive) in [2], -5.26% (inactive) in [4] and -3.24% (inactive) in [9]. In assay [2], this compound registered a nuclei count of 130%. Further, the z-score in assay [3] (setting [10]) is -0.247; in [3] (setting [11]), 0.583; in assay [3] (setting [12]), 0.103. For the same compound, the fluorescence slope in assay [5] is -0.5 (inactive). For the same compound, the NADPH fluorescence slope in [6] was -1.9e-05 (inactive). The slope in assay [7] was 0.00433 (inactive). In addition, the result in assay [8] was inactive.
`COc1cccc(-c2nnc3sc(-c4ccco4)nn23)c1`: the cell count in assay [1] amounted to 467. Moreover, the inhibition in assay [1] was -4% (inactive); in assay [2] it was 3.6% (inactive); in [4] it was 8.31% (inactive); in assay [9] it was 38.1% (inactive). In addition, in [2], the nuclei count came to 105%. The z-score in assay [3] (setting [10]) was 1.05; in assay [3] (setting [11]), -0.932; in [3] (setting [12]) it was -0.641. For the same compound, the fluorescence slope in assay [5] is -0.463 (inactive). In addition, the NADPH fluorescence slope in [6] was 1.3e-05 (inactive). Besides, the slope in assay [7] is 0.00496 (inactive). For the same compound, the outcome in assay [8] is “active; weak signal in gallbladder and intestine”.
Take `CCCCNC(=O)N1CCOCCOCCN(C(=O)NCCCC)CCOCCOCC1`: the cell count in assay [1] is 546. For the same compound, the inhibition in assay [1] was -15.4% (inactive); in assay [2], -120% (inactive); in assay [4], 3.97% (inactive); in assay [9], 17.8% (inactive). This compound also showed a nuclei count in assay [2] of 144%. In addition, the z-score in assay [3] (setting [10]) was 1.2; in [3] (setting [11]) it was -1.56; in assay [3] (setting [12]) it was 0.0473. The fluorescence slope in [5] is -0.526 (inactive). The NADPH fluorescence slope in assay [6] was -2.2e-05 (inactive). Moreover, the slope in assay [7] was 0.00599 (inactive). Moreover, the compound was classed as inactive in [8].
For `CC(C(=O)N1CCOCC1)N1C(=O)c2ccccc2C1=O` (centres undefined), in assay [1], the cell count came out at 306. The inhibition in assay [1] is -3% (inactive); in assay [2], -45.1% (inactive); in assay [4], -8.76% (inactive); in assay [9], 15.3% (inactive). For the same compound, the nuclei count in [2] amounted to 96%. Moreover, the z-score in assay [3] (setting [10]) is 1.24; in assay [3] (setting [11]), -0.122; in assay [3] (setting [12]), -1.67. In addition, the fluorescence slope in assay [5] is -0.419 (inactive). In addition, the NADPH fluorescence slope in assay [6] was 2.4e-06 (inactive). Also, the slope in assay [7] was 0.0049 (inactive). Moreover, in assay [8], the compound was called inactive.
For the compound `CC(=O)c1c(C)c2c(n1CCN(C)C)CCCC2`, in assay [1], the cell count stood at 518. Besides, the inhibition is -10% (inactive) in assay [1], 17.6% (inactive) in [2], -11.5% (inactive) in [4] and -13.1% (inactive) in assay [9]. Moreover, the nuclei count in assay [2] worked out at 93.6%. Besides, the z-score in assay [3] (setting [10]) is -0.53; in assay [3] (setting [11]), 2.44; in [3] (setting [12]), 1.25. Also, the fluorescence slope in assay [5] was -0.521 (inactive). For the same compound, in assay [6], the NADPH fluorescence slope was -1.7e-05 (inactive). In assay [7], the slope was 0.0146 (active). Further, in [8], the compound was classed as inactive.
For the compound `O=C(O)CC(C(=O)N(c1ccccc1)c1ccccc1)N1CCOCC1` (centres undefined), the cell count in [1] came out at 498. Also, the inhibition in assay [1] was -4.7% (inactive); in [2], -103% (inactive); in [4], -7.01% (inactive); in assay [9], -20.4% (inactive). The compound further had a nuclei count in assay [2] of 118%. Moreover, the z-score in [3] (setting [10]) is -1.14; in assay [3] (setting [11]), 0.849; in [3] (setting [12]), 1.75. Also, the fluorescence slope in assay [5] is -0.576 (inactive). Besides, the NADPH fluorescence slope in assay [6] was -4e-05 (inactive). The slope in [7] was 0.00573 (inactive). Further, the call in assay [8] was inactive.
`O=C1CCC(=O)N1CN(C(=O)c1ccco1)c1ccc(Cl)c(Cl)c1`: the cell count in assay [1] stood at 481. For the same compound, the inhibition in assay [1] is 1.1% (inactive); in assay [2], -72.5% (inactive); in assay [4], -3.5% (inactive); in assay [9], -12.3% (inactive). In assay [2], this compound had a nuclei count of 125%. The z-score in [3] (setting [10]) was -1.21; in assay [3] (setting [11]), 0.938; in assay [3] (setting [12]), 0.134. Besides, in assay [5], the fluorescence slope is -0.562 (inactive). Further, the NADPH fluorescence slope in assay [6] is -2.3e-05 (inactive). Besides, the slope in assay [7] was 0.00659 (inactive). Moreover, the outcome in [8] was inactive.
For the compound `C/C(CC1(O)C(=O)N(Cc2ccccc2)c2ccccc21)=N\O` (centres undefined), the cell count in assay [1] came out at 645. Also, the inhibition was -11.4% (inactive) in assay [1], -28.2% (inactive) in assay [2], -7.79% (inactive) in assay [4] and -6.97% (inactive) in [9]. The nuclei count in assay [2] came out at 182%. Also, the figures for the z-score in [3] (setting [10]), in assay [3] (setting [11]) and in [3] (setting [12]) were -1.05, -1.05 and 1.51, respectively. Besides, in assay [5], the fluorescence slope was -0.464 (inactive). The NADPH fluorescence slope in assay [6] is -0.000206 (inactive). For the same compound, the slope in assay [7] is 0.0275 (active). Besides, the result in assay [8] was inactive.

Usually inhibition stands for the relative decrease from the control value, in per cent.
